Source: PubChem BioAssay
This is a sample that favours compounds with a hit; in the whole collection about 7.8% have one here.
Marburg entry inh: qHTS for inhibitors of binding or entry into cells for Marburg Virus | actives 1.8% (n = 300,000) | AID 540276, 2011 | Marburg virus pseudotyped entry inhibition, cell reporter | Potency, µM (series often up to 37.8 µM), usual class: inhibitors; calls by dose curve; tested in HEK293 cells
HCMV antiviral: qHTS Assay for inhibitors of the human cytomegalovirus (HCMV). HFF cells, HCMV-luciferase reporter, 72 h; active compounds read low. activity change, negative = inhibition, % at 57.5 µM. actives 4.5% (n = 410,000); in the data active = activity change below about -60%; inconclusive = no clear call, values can overlap the other calls; inactive = above about -39%
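Two-dose cell screen: HFF monolayers treated with compounds and infected with luciferase-expressing HCMV at 1 PFU/cell, 72 h at 37C, then lysed for luciferase measurement.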
Vaccinia Venus: qHTS for Stage-Specific Inhibitors of Vaccinia Orthopoxvirus: Venus Reporter Primary qHTS. Vaccinia virus Venus reporter expression, fluorescence. Potency, µM (titrated, usually from 36.5 µM), usual class: inhibitors. actives 0.46% (n = 330,000). AID 720580, 2013; calls by dose curve; tested in A549 cells; note: nearly all actives have a fitted effect of over 30% in size
LASV entry inh: qHTS for Inhibitors of binding or entry into cells for Lassa Virus; actives 1.2% (n = 300,000); Potency, µM (top dose mostly 37.9 µM), most hits filed as inhibitors; Lassa virus pseudotype entry inhibition, cell reporter; calls by dose curve; tested in HEK293 cells; note: nearly all actives have a fitted effect of over 50% in size
HCV inhibitor: qHTS Assay for Inhibitors of Hepatitis C Virus (HCV) | Potency, µM (top dose mostly 41.8 µM), most hits filed as inhibitors | actives 3.4% (n = 340,000) | Huh7.5.1 HCVcc-Cre infection, luciferase reporter, 44 h; active = well fitted inhibition curve with a large enough effect; inconclusive = small, poorly fitted or top-dose-only effect, or another doubt; inactive = no such curve, though single readings can be large or run the other way
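Seed cells (1,000/well) for 4 h; treat with compound and infect with HCVcc-Cre, moi about 0.5. Incubate 44 h, then detect luciferase activity.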
VACV mCherry inh: qHTS for Stage-Specific Inhibitors of Vaccinia Orthopoxvirus: mCherry Reporter Primary qHTS | Vaccinia virus mCherry reporter infection, fluorescence | Potency, µM (highest dose often 36.5 µM), hits mostly inhibitors | actives 0.63% (n = 310,000); calls by dose curve; tested in A549 cells; note: nearly all actives have a fitted effect of over 35% in size
A number is an active result; i = inactive; ? = inconclusive; nt = no result shown; + = active, no number; ! = a repeat was not active.

SMILES	Marburg entry inh	HCMV antiviral	Vaccinia Venus	LASV entry inh	HCV inhibitor	VACV mCherry inh
COc1cccc([C@@H]2Oc3ccc(OC)cc3[C@H](O)[C@@H]2O)c1	i	nt	nt	nt	nt	nt
COc1ccc(-c2cnnc(N/N=C/c3ccc(C)o3)n2)cc1	i	?	i	?	i	i
COc1ccccc1N1CCN(c2cc(N3CCCC3)nc(C)n2)CC1	i	-103.5	i	i	?	?
O=C(Nc1ccc(N2CCOCC2)c(S(=O)(=O)Nc2ccccc2Cl)c1)c1ccc(F)cc1	?	i	i	?	10µM	i
Cc1c(/C=N/NC(=O)c2ccccc2O)c2ccccn2c1C(=O)c1ccc(F)cc1	11µM	i	?	?	?	?
COc1ccccc1NC(=O)CN(C)S(=O)(=O)c1ccc2c(c1)c(=O)n(C)c(=O)n2C	i	i	i	i	nt	i
Cc1cccc(-n2nnnc2S(C)(=O)=O)c1	nt	-108	i	?	nt	i
O=C(Cn1cc(SCc2ccc(F)cc2)c2ccccc21)N1CCCCCC1	nt	i	i	?	nt	i
CCOC(=O)c1cnc2c(OC)cccc2c1N1CC(C)CC(C)C1 (stereo unspecified)	nt	?	nt	nt	13µM	nt
CCCCc1ncc(CN2CCC(CC3CCCCO3)(C(=O)OCC)CC2)[nH]1 (stereo unspecified)	?	i	i	i	i	i
COc1ccc(OC)c(CN2CCN(CCCc3ccccc3)C(CCO)C2)c1 (stereo unspecified)	nt	-102	nt	nt	i	nt
Cc1ccc(C2=NCC(C)n3nc4cc(C(F)(F)F)ccc4c32)cc1 (stereo unspecified)	nt	i	nt	nt	nt	nt
Cc1c(OCc2ccccc2)c(=O)ccn1Cc1ccc(F)cc1	?	i	i	i	1.78µM	i
O=S1(=O)CCSC[C@@H](CNCc2ccco2)N1	nt	i	nt	?	nt	nt
COC(=O)CN1C(=O)C(O)(CC(=O)c2ccc(Cl)cc2)c2ccccc21 (stereo unspecified)	nt	i	i	nt	i	i
Cc1cccc(NS(=O)(=O)c2c(C)nc3sccn3c2=O)c1C	nt	i	i	i	nt	i
COc1cccc(OC)c1C(=O)Oc1ccc2c(c1)O/C(=C\c1ccncc1)C2=O	7.1µM	-75	?	i	i	?
CC(OC(=O)c1ccc(-c2ccc(O)cc2)cc1)C(=O)NC1CCCCC1C (stereo unspecified)	?	i	i	i	12.6µM	i
Cc1ccc(S(=O)(=O)/N=C2\C=C(NS(=O)(=O)c3ccccc3)C(=O)c3ccccc32)c(C)c1	i	-91	i	i	i	?
CCN(CC)C(=O)c1sc(NC(=O)Cc2cccs2)c(C#N)c1C	i	i	i	i	i	i
Cc1ccc(S(=O)(=O)CCC(=O)Nc2ccc(Br)cc2C)cc1	nt	+	i	i	nt	i
N#C/C(=C(/O)COC(=O)CCCNC(=O)c1ccc(Cl)cc1)c1nc2ccccc2[nH]1	?	-93	i	?	i	i
CCn1c(SCc2ccccc2Cl)nc(=O)c2c(C(=O)OC)cc(C3CC3)nc21	nt	i	i	i	nt	i
c1ccc2c(N3CCCCC3)ncnc2c1	i	-91	nt	i	?	nt
Cc1c(NC(=O)c2ccc3c(c2)OCO3)cccc1-c1nc2ccccc2o1	21µM	i	i	21µM	?	i
SMILES	Marburg entry inh	HCMV antiviral	Vaccinia Venus	LASV entry inh	HCV inhibitor	VACV mCherry inh
CCOc1ccc(NC(=O)c2nnn(-c3ccc(F)c(Cl)c3)c2C)cc1	i	i	i	i	nt	i
CCN(CC)CCOc1nnc(-c2ccc(OC)cc2)c2ccccc12	nt	-72	nt	nt	i	nt
CC1(C)CC(N2CCCCC2)=CC(=[N+]2CCCCC2)C1	?	-95	i	?	?	i
N#C/C(=C(/O)COC(=O)CSc1ccc(Cl)cc1)c1nc2ccccc2[nH]1	i	-81	i	i	i	i
Cc1ncccc1C(=O)N1CCCC(c2cc(C(=O)Nc3ccc(C(C)(C)C)cc3)no2)C1 (stereo unspecified)	nt	i	i	nt	nt	i
CCOc1cccc2cc(C(=O)NCc3ccccc3)c(=N)oc12	nt	nt	nt	nt	i	nt
Cc1nn(CC(=O)NCc2cccc(Br)c2)c(=O)c2c1sc1ccccc12	i	i	i	i	nt	i
CC(=O)Nc1ccc(NC(=O)c2cc(=O)c3ccccc3o2)cc1	i	-85!	i	i	i	i
O=C(NCCCc1nc2ccccc2n1Cc1ccccc1Cl)C1CCCCC1	i	i	i	i	nt	i
Cn1c(SCC2CCCO2)nnc1C1CCN(Cc2ccc(-c3cccc(Cl)c3)o2)CC1 (stereo unspecified)	nt	nt	i	nt	nt	i
COc1ccc(C(=O)N2CCc3cc(OC)c(OC)cc3C2c2ccc(OC)c(OC)c2)cc1 (stereo unspecified)	?	i	i	5.01µM	i	i
Cc1nc2ccc(C(=O)N3CCc4c(cnc(C)c4CNC(=O)/C=C/c4cccs4)C3)cc2nc1C	nt	nt	i	nt	nt	i
Cc1ccc(-n2nnnc2SCC(=O)Nc2ccccc2N2CCCCC2)cc1C	13µM	i	?	?	10µM	nt
Cc1ccc(C(=O)N/N=C/c2ccc(-c3ccccc3[N+](=O)[O-])o2)cn1	i	-64	?	i	i	?
CCc1ccc(NC(=O)CSC2=Nc3ccccc3C3=NC(CC(=O)NCc4ccc5c(c4)OCO5)C(=O)N23)cc1 (stereo unspecified)	nt	i	i	i	nt	i
Cc1ccc(NC(=O)c2ccccc2)cc1-n1cnnn1	i	-73	i	i	i	i
O=C(Nc1ccc(N2CCCCC2)c(S(=O)(=O)Nc2ccccc2Cl)c1)c1cccnc1	?	i	i	i	13µM	i
COc1ccc(-n2c(/C=C3\C(=O)Nc4ccccc43)nc3ccccc3c2=O)cc1	?	-64	i	?	i	i
CCOC(=O)Cn1c(=O)n(CC2CCCO2)c2nc(-c3ccc(C)cc3)nc(C(N)=O)c21 (stereo unspecified)	nt	i	i	i	nt	i
CCOC(=O)C(C)NC(=O)c1c2c(nc3ccccc13)C(=O)N(C1CCCCC1)C2 (stereo unspecified)	nt	i	i	i	nt	i
CCC(=O)N1CCc2cc(OC)c(OC)cc2C1COc1ccc(OC)cc1 (stereo unspecified)	?	i	i	i	i	i
O=C(NCC1CC1)c1ccc2nc(-c3ccoc3)c(-c3ccoc3)nc2c1	nt	nt	i	nt	nt	i
Cc1ccc(CNc2nc(CN3CCSCC3)nc3ccccc23)o1	nt	nt	i	nt	nt	i
Cn1nc(C(C)(C)C)c([N+](=O)[O-])c1C(=O)Nc1ccc(Br)cc1	nt	i	nt	nt	13µM	nt
Cc1ccc(NC(=O)c2oc3c(c2C)-c2[nH]ncc2CC3)c(Cl)c1	i	i	i	i	nt	i
Cc1ccccc1C(=O)N1CCc2cc(-c3csc(NC(=O)CN4CCCC4)n3)ccc21	?	-79	i	?	?	i
Cc1cccc(S(=O)(=O)c2c(N)n(/N=C/c3ccco3)c3nc4ccccc4nc23)c1	?	i	nt	i	2.51µM	nt
Cc1ccc(Oc2ccc(C(=O)NCc3ccncc3)cc2)cc1	?	-83	i	8.9µM	3.2µM	i
